In the OligoGym collection:
Also: reference of the scale not given here.

What follows are sequences tested against CBWD1 (assay: pooled miR-30 sensor sort-seq; sequence = guide strand). Details: shRNA.
TTCTTCTGGAACCAGGTCTGTT showed a sensor-assay potency score (higher = more potent) of -0.933. In the case of AAGCAACTTGTCTAGTAGCTTC, the sensor-assay potency score (higher = more potent) is reported as -0.327. TACATCTTCTTCTGGAACCAGG was tested, and the sensor-assay potency score (higher = more potent) was -0.734.

The sequences below were run against CBWD2 in the same assay as above. Details: shRNA.
Work on TATTTTGAATCCACTATAGTTA yielded a sensor-assay potency score (higher = more potent) of -0.411. Sequence TTTATGGATCTAATTGTCGCTC has a sensor-assay potency score (higher = more potent) of -0.0827. TTATGGATCTAATTGTCGCTCT showed a sensor-assay potency score (higher = more potent) of 0.237.

These sequences were tested against CBWD3 in the same assay as above. Details: shRNA.
For TTGTCGTTCTTAATTTCTTTAC, the sensor-assay potency score (higher = more potent) was -1.76. In the case of TTACATCTTCTTCTGGAACCAG, the sensor-assay potency score (higher = more potent) is reported as 0.201. For TTTATTATCCAATCCTTTTGAT, the sensor-assay potency score (higher = more potent) was -0.0523. Sequence TCTTCTGGAACCAAGTCTGTTT has a sensor-assay potency score (higher = more potent) of -0.303. In the case of TTTATGGATCTAATTGTCGTTC, the sensor-assay potency score (higher = more potent) is reported as -0.438. In the case of TATTATCCAATCCTTTTGATAA, the sensor-assay potency score (higher = more potent) is reported as -1.72. TACATCTTCTTCTGGAACCAAG was tested, and the sensor-assay potency score (higher = more potent) was -0.337. Sequence TTATCCAATCCTTTTGATAAGA has a sensor-assay potency score (higher = more potent) of -1.37. For TTATTATCCAATCCTTTTGATA, the sensor-assay potency score (higher = more potent) was -1.04.

These sequences were tested against CBX5 in the same assay as above. Details: shRNA.
In the case of TTAGGAACATTAAATCACCACA, the sensor-assay potency score (higher = more potent) is reported as -0.835. TAAAATGCTATCACAATTTGTG was tested, and the sensor-assay potency score (higher = more potent) was -0.0381. Work on TTTTAGATTTGATGTCATCGGC yielded a sensor-assay potency score (higher = more potent) of -0.344. For TTAAATCACCACAGGAATCTGT, the sensor-assay potency score (higher = more potent) was -0.0279. With TATACTTTTTCATAAATTCAGA the sensor-assay potency score (higher = more potent) was -1.38. For TCACATTAGCTTCTTTTGCAAG, the sensor-assay potency score (higher = more potent) was -1.01. TTACTTTCTGACTTCTCCCTGG showed a sensor-assay potency score (higher = more potent) of 0.106. With TTTAGATTTGATGTCATCGGCA the sensor-assay potency score (higher = more potent) was -0.103. Work on TTTGATGTCATCGGCACTGTTT yielded a sensor-assay potency score (higher = more potent) of -0.553. Sequence TAGATATTCCACTTGTCCCTTA has a sensor-assay potency score (higher = more potent) of 0.296. In the case of TTAGATTTGATGTCATCGGCAC, the sensor-assay potency score (higher = more potent) is reported as 0.364. TAAATTCAGAAATTAGCTCAGG showed a sensor-assay potency score (higher = more potent) of -0.159.

What follows are sequences tested against CBX7 in the same assay as above. Details: shRNA.
Work on TAGTTCTTTGAAAGTGACCAGG yielded a sensor-assay potency score (higher = more potent) of -0.792. For TCCACTTCACCAGATACTCGAC, the sensor-assay potency score (higher = more potent) was -1.35. TGTACTTTGGGGGCCATCCTTT showed a sensor-assay potency score (higher = more potent) of -1.24. ATACATCACACAACTTAGCAGA gave a sensor-assay potency score (higher = more potent) of -0.583. In the case of ATACTCGACTTTACCCTTCCGC, the sensor-assay potency score (higher = more potent) is reported as -0.334. Work on TTTAACTCCCAGAACCAGCTGC yielded a sensor-assay potency score (higher = more potent) of 0.312. TCGATGGCTGTGGCTCTCCAGG gave a sensor-assay potency score (higher = more potent) of -1.84. TACTCGACTTTACCCTTCCGCA showed a sensor-assay potency score (higher = more potent) of -1.36. TTCCGCACGCGCTTCTTCCGGA was tested, and the sensor-assay potency score (higher = more potent) was -0.445. TAGAGGAGAATGATAATGGTGG gave a sensor-assay potency score (higher = more potent) of 0.263. TCGTAGGCCATGACGAGGCGGG showed a sensor-assay potency score (higher = more potent) of -0.996. In the case of TTCTTTGAAAGTGACCAGGAAG, the sensor-assay potency score (higher = more potent) is reported as -1.2.
